In all, about 68,000 compounds went through this assay and about 2,700 (4%) showed an effect of 50% or more. This excerpt belongs to a sample that is enriched for strong results.

The test system of the assay is Plasmodium berghei. As to the kind of experiment: Screen against P. berghei liver stage (PbLuc), transformed with Luciferase, at 2uM. It is filed as functional, HepG2. The following applies: tested at 2 uM.
For the molecule `c1csc(-c2noc(C3CNC3)n2)c1`, the INHIBITION amounted to 5.98%.

For the molecule `O=c1[nH]c2nc(NCC3CCCO3)ncc2c(=O)n1-c1cccc(F)c1` (configuration not stated), the INHIBITION is listed as 61.06%. In the case of `COCCc1noc(CN2CC(n3nc(C)cc3C)C2)n1` it was 65.39%. The value for `Cc1ccc(SCCN(C)C(=O)c2cn(C3CCC(N)CC3)nn2)cc1` (configuration not stated) was 40.47%; that for `Nc1nc2cn(C3CCCC3)c(=O)c-2c[nH]1` was -33.11%; that for `CNc1nnc(CCn2nc(C)c(Br)c2C)s1` was 6.05%. Turning to `O=C(Cn1ccc2ccc(Cl)cc21)NCc1ccc(C(=O)O)cc1`, the INHIBITION amounted to 30.98%. In the case of `COc1cc2c(cc1CN1CCc3sccc3C1C)OCO2` (configuration not stated), the INHIBITION was found to be 59.65%. Turning to `CC(Cn1cc(Br)cn1)C(=O)Nc1ccc(Br)cn1` (configuration not stated), the INHIBITION is listed as -84.37%. In the case of `CCC[C@H]1CN(Cc2cc(C#N)n(C)c2C)C[C@@H]1NS(=O)(=O)CC` it was 35.26%. On to `CCC1(C(=O)O)CCCN(C(=O)c2ccc(O)c(Cl)c2)C1` (configuration not stated), for which the INHIBITION was -2.86%. Regarding `COc1cccc(CN2CCCC(c3cc(C(N)=O)[nH]n3)C2)c1` (configuration not stated), the INHIBITION was determined as 54.99%.

With `CCCN(C(=O)c1ocnc1C)C1CCCN(Cc2ccccc2)C1` (configuration not stated), the INHIBITION was found to be 4.72%. The value for `N#Cc1ccccc1CNC(C(=O)N1CCOCC1)c1ccccc1` (configuration not stated) was -13.11%; that for `Cc1occc1C(=O)N1CCCS1(=O)=O` was 29.41%; that for `CCc1cc(CN2C[C@@H]3CC[C@H]2CN(C2Cc4ccccc4C2)C3)on1` was 36.79%.

Regarding `COCCN1CC[C@]2(CN(Cc3cccnc3)C[C@H]2C)C1=O`, the INHIBITION was 49.07%.

`Cc1nnsc1CN1C[C@@H]2CC[C@H]1CN(Cc1ccccn1)C2`: the INHIBITION turned out to be -17.17%.

Regarding `CCN1CCC2(CCN(c3ncccn3)CC2)C1=O`, the INHIBITION was 32.05%.

Turning to `O=C(N1CCCO1)[C@@]12CCO[C@@H]1CCN(Cc1cccs1)C2`, the INHIBITION stood at 17.31%. The value for `CCCOc1cc(CNC(=O)Nc2ccc(C)cc2)ccn1` was 5.88%. As to `COc1ccc(CC(=O)N2CCC(c3nncn3C)CC2)cc1F`, the INHIBITION amounted to 54%. The value for `CCc1nc(C2CCCN(C(=O)c3cccc(C(N)=O)c3)C2)no1` (configuration not stated) was -12.41%. The value for `Cc1ccc(N2C(=O)N[C@@H]3CCN(C(=O)C4CC4)[C@@H]3C2=O)cc1` was 56.76%; that for `COCCN1C=NC2(CCC(C(=O)Nc3ccc(C)cc3)CC2)C1=O` (configuration not stated) was -76.06%. Take `CC(=O)N(Cc1ncc(C)o1)C1CCN(CCc2cccs2)C1` (configuration not stated): the INHIBITION was 64.16%.

As for `CC(C)N1CCOC[C@H]1c1nc(C(C)(C)C)c[nH]1`, the INHIBITION stood at -0.14%.

As to `CS(=O)(=O)N[C@@H]1CCN(Cc2cccnc2)[C@H]1Cc1ccccc1`, the INHIBITION is reported as 7.26%. In the case of `Cc1c(NCc2ccc(C#N)cc2)cccc1S(=O)(=O)NC1CC1` it was 21.14%; in that of `Cn1ncc2c(NCCOCc3ccccc3)nc(C3CCCC3)nc21`, -19.29%; in that of `CC(C)CNC(=O)CN1CCCC(c2ccc(C(=O)O)cc2)C1` (configuration not stated), 50.67%. The value for `CCN(C(=O)Nc1nccs1)C(C)c1cccc(O)c1` (configuration not stated) was -81.27%.

Consider `N#Cc1ccc(SCCC(=O)O)cc1`, for which the INHIBITION is given as 1.8%. For `Cc1noc(C(C)N2CCN(c3ccc(C#N)cn3)CC2)n1` (configuration not stated), the INHIBITION stood at 25.35%.

`CC(C)CN1CCC(NCCNc2cccnc2)CC1`: the INHIBITION is reported as 2.06%. The value for `O=C(NCc1cc[nH]n1)N1CCCCC(N2CCCC2)C1` (configuration not stated) was 8.37%; that for `CC(C)OC(=O)CNC(=O)Nc1ccc(-c2nc(C(C)C)no2)cc1` was -13.72%; that for `Fc1cccnc1O[C@@H]1CN(Cc2ccco2)[C@@H]2CCCO[C@@H]21` was -8.22%.

On to `O=C(Cn1cc(C(=O)O)cn1)Nc1c(Cl)cccc1Cl`, for which the INHIBITION is given as 6.26%.

Turning to `O=S(=O)(NCC1OCCc2cn(CC3CCOCC3)nc21)C1CC1` (configuration not stated), the INHIBITION was 24.43%.

For `CNC(=O)c1cccc(NC(=O)Cn2nc(-c3cccs3)oc2=O)c1`, the INHIBITION is on record as 17.39%. In the case of `O=c1ccc(-n2ccnc2)nn1CCNS(=O)(=O)c1ccc(Cl)s1` it was -54.51%; in that of `Cc1ccc(N2CC3(COCCN(Cc4cccnc4)C3)OCC2=O)s1` (configuration not stated), -5.44%. The value for `Cc1ccc(N2CCCC(NCc3cccc4c3OCCO4)C2)nn1` (configuration not stated) was 15.13%. In the case of `CCc1c(NCc2cccnc2)cnn1CC(C)C` it was -16.94%.

In the case of `Cc1ccc(OCCN(C)S(=O)(=O)c2cnn(C)c2)cc1`, the INHIBITION was 31.54%. For the molecule `CN(C)C(=O)N1CCC2(CC1)CN(CC1CC1)CC21CCNC1=O` (configuration not stated), the INHIBITION came to 35.89%. In the case of `CC(C)CC(C)NCCCN1CCCN(C)CC1` (configuration not stated), the INHIBITION was 19.13%. In the case of `COc1c(C2CCCN2C(=O)CCNc2ncccn2)c(C)nn1C` (configuration not stated) it was 6.89%; in that of `CCc1cc(=O)[nH]c(SCc2ccccn2)n1`, 8.41%; in that of `O=S1(=O)COCCN1Cc1ccc(Cl)c(F)c1`, 51.45%. In the case of `Cc1ccc(-c2c(-c3ccccc3)ncn2CCCN2CCOCC2)o1` it was 33.9%; in that of `CC(C)Nc1cc(N2CCC(n3cc(CCO)nn3)CC2)ncn1`, 69.71%. The value for `CS(=O)(=O)CCNCc1ccc(OCc2ccncc2)cc1` was -117.21%. Consider `Cc1cnn(CC2CN(Cc3nc(-c4ccccn4)no3)CCO2)c1` (configuration not stated), for which the INHIBITION is given as -5.09%. In the case of `CCCN(Cc1cccc(OCCO)c1)Cc1ccccc1OC` it was -135.42%; in that of `COc1cccc2c1OCC(C(=O)N(C)CCCc1cnn(C)c1)C2` (configuration not stated), 27.75%. The value for `CC1CCN(Cc2c(C(C)C)[nH]c3ncccc23)CC1` was -9.61%; that for `Cc1cnc(C2(C)CCN(Cc3csc(C)n3)CC2)s1` was 19.47%; that for `CNC(=O)c1cc2c(nc1NCC1CC1)CCN(CC1CC1)CC2` was 11.18%.

Regarding `Cc1nc(-c2cc(F)c3c(c2)CC(CN)O3)c[nH]1` (configuration not stated), the INHIBITION is recorded as 33.9%.

Turning to `CCc1nccn1C1CCCN(C(=O)c2ccc(OC)c(OC)c2)C1` (configuration not stated), the INHIBITION was -14.17%. Regarding `COc1ccc(C)cc1-n1c(COC(C)C)n[nH]c1=O`, the INHIBITION was -19.78%. In the case of `O=C(c1ccccn1)N1C[C@H]2CC[C@@H](C1)N(C(=O)CCc1cccs1)C2` it was -89.49%. In the case of `Cc1csc(CCNc2ccc(C#N)cn2)n1` it was 20.29%; in that of `CCNC(=O)[C@@H]1CCCN1[C@@H](C(=O)NC)c1ccccc1`, -11.34%; in that of `Cc1nc(CCNC(=O)NC(C)Cn2cccn2)cs1` (configuration not stated), 38.76%. In the case of `Cc1nc(C)n(C2CCCN(C(=O)COc3ccccc3)C2)n1` (configuration not stated) it was -2.9%; in that of `CCN(CC)[C@@H]1CN(C(=O)c2ccc(C#N)cc2)[C@@H]2CCCO[C@H]12`, -58.31%. Turning to `Cc1cc(C)n(C2CN(CC(O)c3ccc(S(C)(=O)=O)cc3)C2)n1` (configuration not stated), the INHIBITION stood at -3.06%.

On to `O=C(NCC(=O)N1CCCC(n2cncn2)C1)OCc1ccccc1` (configuration not stated), for which the INHIBITION is recorded as 21.64%. For the molecule `O=C1C[C@H]2[C@@H](CCN2C(=O)Cc2ccsc2)N1Cc1cccnc1`, the INHIBITION was 52.91%. The value for `Cc1ccc(-c2ncc(C(=O)N3CCN4CCCCC4C3)c(O)n2)cc1` (configuration not stated) was 60.9%; that for `Cc1cnc(N2CCCC3(COCCN(c4ccc(C)nn4)C3)C2)nc1` (configuration not stated) was 20.21%. The value for `Cc1nnc(NC(=O)c2c3c(nn2C2CCS(=O)(=O)C2)CCC3)s1` (configuration not stated) was 48.68%; that for `CC(CNC(=O)N1CCS(=O)(=O)CC1)Cc1cccs1` (configuration not stated) was 8.03%; that for `Cc1cccc(NCC(=O)Nc2cc(F)ccc2F)c1C(N)=O` was 38.91%. The value for `Cc1cccc(CCC(=O)Nc2ccnn2C2CCS(=O)(=O)C2)c1` (configuration not stated) was 62.13%; that for `CCN(Cc1noc(CC(C)C)n1)Cc1ccccc1Cl` was -33.2%.

Regarding `CC(C)(C)c1nc(CN2CCCC(Cn3cncn3)C2)cs1` (configuration not stated), the INHIBITION came to 80.49%. Consider `COC(=O)C1CCN(C(=O)NCC(C)Cc2cccs2)CC1` (configuration not stated), for which the INHIBITION amounted to 55.39%. As to `Cn1cc(C[C@H]2[C@@H](OCC3CC3)CCN2C(=O)c2ccc[nH]2)cn1`, the INHIBITION is -1.33%. Regarding `Cc1nn(C)c(N(C)C)c1CNCc1cccnc1OC(C)C`, the INHIBITION came out at 53.98%. In the case of `Cc1nccc(C2CN(C(=O)c3cncnc3)C2)n1` it was 38.22%.

For `COCCOC(=O)N1C[C@@H]2CC[C@H]1CN(C1Cc3ccccc3C1)C2`, the INHIBITION was -31.79%. For the molecule `CN1CCN(C(=O)c2n[nH]c3c2CN(C2CCOCC2)CC3)CC1`, the INHIBITION is given as 36.44%. In the case of `CCNc1ncc(C)c(-c2cnn(C)c2)n1` it was 8.26%; in that of `O=C(NCCn1cccn1)c1nnc2ccccc2n1`, 7.42%.

Consider `Cc1nc(C(=O)NCCS(=O)(=O)N2CCCC2)cs1`, for which the INHIBITION is recorded as 3.29%. In the case of `O=C1N(c2ccsc2)CCC12CCCN(CC1CC1)C2` (configuration not stated) it was 7.77%. On to `COCCN1CCC(CNC(=O)C2(c3cccc(Cl)c3)CC2)C1` (configuration not stated), for which the INHIBITION turned out to be 56.02%. On to `CC(C)CCc1nc(CNCC2CCCN2c2cccnn2)cs1` (configuration not stated), for which the INHIBITION is given as 15.47%.

For the molecule `CCOc1cccc(NC(=O)c2cnc(C)cn2)n1`, the INHIBITION is given as 29.97%. For the molecule `Cc1c(C(C)NC2CSCCSC2)cnn1-c1ccc(F)cc1F` (configuration not stated), the INHIBITION is on record as 81.59%. The value for `CCCn1ccnc1CN1CCc2[nH]cnc2C1Cc1ccccc1` (configuration not stated) was -76.22%; that for `Cc1cc(C2CCCN2C(=O)c2ccc(OCC(N)=O)cc2)no1` (configuration not stated) was 34.18%. In the case of `Cc1cc(C)n(CC2CN(CCOc3ccc(C#N)cc3)CCO2)n1` (configuration not stated), the INHIBITION is given as 13.24%. Regarding `CC(CNC(=O)N1CCN(c2cnccn2)CC1)Cc1cccs1` (configuration not stated), the INHIBITION is 17.75%. In the case of `Cc1nc(C2CCCN(C(=O)c3cnn(C(C)(C)C)c3)C2)no1` (configuration not stated) it was 56.12%; in that of `Cc1nn(C)c(C)c1C(=O)N1CCN(C(=O)CCC2CCCCC2)CC1`, 21.97%; in that of `Cc1nsc(NC2CCOC3(CCCC3)C2)n1` (configuration not stated), 62%.

Turning to `c1ccc(C(c2ccccc2)N2CCN(CCn3cncn3)CC2)cc1`, the INHIBITION is given as 35.54%. The value for `Cc1ccc(CCN2CCC(N(C)Cc3noc(C4CC4)n3)C2)cc1` (configuration not stated) was 54.85%; that for `Cc1ccc([C@@H]2CN(C(=O)c3cc[nH]c3)C[C@H]2NC(=O)C2CC2)cc1` was -12.67%. With `O=c1ccc2c(n1Cc1cccnc1)CCN(Cc1ccoc1)CC2`, the INHIBITION amounted to 0.13%. In the case of `CCc1nc(CN(C)C2CCN(CCS(C)(=O)=O)C2)no1` (configuration not stated) it was 50.72%; in that of `Cc1cc2n(n1)CCN(c1nc(N)nc3c1CCNCC3)C2`, 17.6%.

Source of the values: ChEMBL document CHEMBL4513216, “Probing the Open Global Health Chemical Diversity Library for Multistage-Active Starting Points for Next-Generation Antimalarials” (ACS Infect Dis, 2020).
